aSyn rescue = inhibitors of alpha-synuclein toxicity in yeast. AID 652106. 370,000 compounds, 0.14% hits. Yeast expressing alpha-synuclein, growth rescue, BacTiter-Glo, 24 h. Potency, µM (top dose mostly 46.1 µM), most hits filed as activators; note: nearly all actives have a fitted effect of over 65% in size
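Galactose-induced alpha-syn yeast (OD600=0.02, raffinose-pregrown) + pinned cpd, 24 hr, 30 deg C; growth by BacTiter-Glo luminescence. Growth restoration scores as activation.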
Mito fusion yeast = blocks mitochondrial division or promotes mitochondrial fusion; Potency, µM (series often up to 46.1 µM), usual class: activators; 320,000 compounds, 0.23% hits; S. cerevisiae fusion-defective mutant growth rescue, CellTiterGlo 48 h; AID 485298; note: nearly all actives have a fitted effect of over 45% in size
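Luminescent cell viability in 1536-well qHTS format served as the measure of rescued growth in ts fusion-mutant S. cerevisiae cultured on non-fermentable YPEG for 48 hours at 37C.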
CCT chaperon mod = modulators of cytosolic chaperonin (CCT/TRiC) activity. purified chaperonin ATPase assay, HTRF ADP detection, 30 min. activity change, % (concentration not given with the values), hits read low. AID 651819. 360,000 compounds, 0.3% hits; in the data active = activity change below about -30%
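Nucleotide hydrolysis assay: TRiC at 20–40 nM final (set by batch activity) with 10 uM ATP, 30 min at 37 °C, in presence of 76 uM compound. Detection by competitive ADP HTRF, 30 min ambient.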
TDP43 rescue = rescues yeast growth from TDP-43 toxicity; TDP-43 expressing yeast growth rescue, BacTiter-Glo, 24 h; Potency, µM (top dose mostly 46.1 µM), hits mostly activators; 410,000 compounds, 1.8% hits; AID 652104; note: nearly all actives have a fitted effect of over 50% in size
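Growth rescue of TDP-43-toxic yeast measured as ATP luminescence (BacTiter-Glo). Cells grown to mid-log in raffinose, induced in galactose at OD600=0.02, exposed to compound 24 hr at 30 deg C.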
pAkt inh = inhibitors of Akt phosphorylation | 360,000 compounds, 0.32% hits | activity change, % for hits at 50 µM | Neuro2A IGF-stimulated pAkt S473 HTRF, 20 min; hits give low values | AID 651550; in the data active = activity change below about -80%; inconclusive = mostly about -51% to -80%
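Neuro2A cells (4,500/well, DMEM with 0.5% FBS) were treated with compound at a single 50 µM final concentration, stimulated with 6 nM IGF for 20 min at 37 °C, and lysed. Phospho-Akt Ser473 was read by HTRF as 665/615 ratio ×10^4.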
Anesthetic bind = binds horse apoferritin like a general anesthetic | P02791 | apoferritin/1-aminoanthracene competitive binding, fluorescence | Potency, µM (highest dose often 77.5 µM), hits mostly inhibitors | 350,000 compounds, 0.074% hits | AID 485281; note: nearly all actives have a fitted effect of over 20% in size
Target sequence (P02791 2-175 limits assumed): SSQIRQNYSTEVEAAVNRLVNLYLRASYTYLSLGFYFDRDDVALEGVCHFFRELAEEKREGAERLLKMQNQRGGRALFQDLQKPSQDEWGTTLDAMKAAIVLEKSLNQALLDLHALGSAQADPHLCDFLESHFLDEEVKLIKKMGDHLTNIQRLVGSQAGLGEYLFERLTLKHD
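Steps: apoferritin (10 uM) was premixed with half-saturated 1-AMA in PBS, compounds were pin-transferred, plates stood 10 min at room temperature, fluorescence was read at 380/535 nm, and curves were fitted with a Hill equation.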
Of the large screens only hits and unclear results are named; the others gave an inactive call. Shown are actives, neighbours in structure and some others; about 2.5% of the full set was active somewhere. Unless noted, calls come from the whole dose curve; as a rule, active = well fitted curve in the direction sought with a large enough effect; inconclusive = small, poorly fitted or top-dose-only effect, or another doubt; inactive = no such curve, though single readings can be large; an effect the other way counts as inactive or inconclusive.

O=C(c1cnn(-c2ccc(F)cc2)c1-n1cccc1)N1CCN(c2cccc(Cl)c2)CC1	TDP43 rescue 13µM (no result: Mito fusion yeast, CCT chaperon mod, pAkt inh)
Fc1ccc(-c2csc(Nc3ccccn3)n2)cc1	TDP43 rescue 11µM
O=[N+]([O-])c1nn(-c2ccc3c(c2)OCCO3)n(O)c1=Nc1ccc(Cl)cc1	Anesthetic bind inconclusive
CCc1cnc2ccccc2c1/C=C/c1ccc(N(C)C)cc1	none (no result: Mito fusion yeast, CCT chaperon mod, TDP43 rescue, pAkt inh, Anesthetic bind)
COc1ccc(-c2nc3ccccn3c2Nc2ccccc2C)cc1	none (no result: Mito fusion yeast, CCT chaperon mod, TDP43 rescue, pAkt inh, Anesthetic bind)
CCCSc1ncc(Cl)c(C(=O)Nc2sc3c(c2C(=O)NCC)CCCC3)n1	TDP43 rescue inconclusive (no result: Mito fusion yeast, CCT chaperon mod, pAkt inh)
Cn1c(OCC2CCCO2)nc2cc(-c3ccccc3)sc2c1=O (centres undefined)	CCT chaperon mod -48, TDP43 rescue 35µM (no result: Mito fusion yeast, pAkt inh, Anesthetic bind)
Cc1ccccc1S(=O)(=O)N1CCN(c2nc(-c3cccs3)nc3ccccc23)CC1	none (no result: Mito fusion yeast, CCT chaperon mod, TDP43 rescue, pAkt inh, Anesthetic bind)
CCCCCc1ccc(CC(=O)Nn2c(C)nc3ccccc3c2=O)cc1	Mito fusion yeast inconclusive, Anesthetic bind inconclusive
Cc1cc(=O)[nH]c(-n2nc(C)cc2C)n1	aSyn rescue 28µM, TDP43 rescue inconclusive
Cc1cc(Nc2ccccc2C)n2nc(Cc3ccc(Cl)cc3)nc2n1	TDP43 rescue 18µM, Anesthetic bind inconclusive (no result: aSyn rescue, Mito fusion yeast, CCT chaperon mod, pAkt inh)
CS(=O)(=O)N1CCN(/[N+]([O-])=N/Oc2ccc([N+](=O)[O-])cc2[N+](=O)[O-])CC1 (tested in a mixture with another compound)	none (no result: Mito fusion yeast, CCT chaperon mod, TDP43 rescue, pAkt inh, Anesthetic bind)
O=[N+]([O-])c1nn(-c2ccc3c(c2)OCCO3)n(O)c1=Nc1ccccc1	Mito fusion yeast inconclusive, TDP43 rescue 11µM, Anesthetic bind inconclusive
CN1CCN(/C=N/C2=C(C#N)C(c3ccccc3)C3=C(CC(C)(C)CC3=O)O2)CC1 (centres undefined)	CCT chaperon mod -34
COc1ccc(C=O)cc1COc1ccc([N+](=O)[O-])c(C)c1	TDP43 rescue inconclusive, Anesthetic bind inconclusive
Cc1nc2cc(-c3ccccc3)sc2c(=O)n1N	CCT chaperon mod -31
CC(C)C1C(=O)N(Cc2cn(CCC3OCCO3)nn2)CCS(=O)(=O)N1Cc1ccc(-c2ccc(F)cc2Cl)cc1 (centres undefined)	aSyn rescue inconclusive, TDP43 rescue 22µM (no result: Mito fusion yeast, Anesthetic bind)
Cc1oc(-c2ccccc2F)nc1CS(=O)(=O)CC(=O)N1CCN(c2ccccc2)CC1	none
CC(C)NC(=O)Nc1ccc2c(c1)C(=O)N([C@H](C)CO)C[C@H](C)[C@@H](CN(C)C(=O)Nc1ccccc1)O2	none (no result: Mito fusion yeast, Anesthetic bind)
COc1ccc(OC)c(-c2csc(NC(=O)Cc3ccccc3F)n2)c1	TDP43 rescue inconclusive
O=c1c2ccccc2n(Cc2ccccc2Cl)c(=O)n1CCc1ccccc1	none (no result: aSyn rescue, Mito fusion yeast, CCT chaperon mod, pAkt inh)
CCN(CC)c1ccc(/C=N/NC(=S)NCc2ccco2)cc1	none
CCCCOc1ccc(C(=O)N2CCC(c3nc4ccccc4o3)CC2)cc1	TDP43 rescue 28µM (no result: aSyn rescue, Mito fusion yeast, CCT chaperon mod, pAkt inh)
CC(C)(C)OC(=O)N1CCN(c2nc(-c3cccs3)nc3ccccc23)CC1	none (no result: Mito fusion yeast, CCT chaperon mod, TDP43 rescue, pAkt inh, Anesthetic bind)
C(=C/c1nccc2c1[nH]c1ccccc12)/c1ccc2c(c1)OCO2	TDP43 rescue 10µM
Cc1ccc2c(C)c(C(=O)N3CCC(O)(c4ccccc4)CC3)oc2c1C	TDP43 rescue 22µM, Anesthetic bind inconclusive
O=C(c1ccc(F)cc1)c1ccc(CN2C(=O)c3ccccc3C2=O)o1	TDP43 rescue 13µM, Anesthetic bind inconclusive
CCOC(=O)c1cnc(-n2nc(C)cc2C)[nH]c1=O	aSyn rescue 22µM, TDP43 rescue inconclusive
C[C@@H]1CCCCO[C@@H](CN(C)Cc2ccncc2)[C@@H](C)CN([C@H](C)CO)C(=O)c2cc(NC(=O)c3ccccc3)ccc2O1	CCT chaperon mod -34 (no result: Mito fusion yeast, Anesthetic bind)
Cc1ccc(NC(=O)c2ccc(Cn3cc(Br)cn3)o2)cc1	TDP43 rescue 16µM
c1csc(-c2csc(-c3cccs3)n2)c1	TDP43 rescue 13µM, Anesthetic bind inconclusive
CCOc1cc(C(=S)N2CCN(C)CC2)ccc1OCC(=O)N1CCOCC1	pAkt inh -112%
CCOC(=O)N1CCN(C(=O)c2ccc(Cn3c(=S)[nH]c4cc5c(cc4c3=O)OCO5)cc2)CC1	none
O=C(c1ccc(C(F)(F)F)cc1)N1CCC(c2noc(-c3ccc(S(=O)(=O)N4CCCC4)cc3)n2)CC1	none (no result: aSyn rescue, Mito fusion yeast, CCT chaperon mod, pAkt inh)
O=S(=O)(NCc1ccccc1)c1ccc(-c2cnc(C3CC3)o2)cc1	none
CCOC(=O)C1=CCN(S(=O)(=O)c2ccc(F)cc2)C1c1ccc(Br)cc1 (centres undefined)	TDP43 rescue 35µM (no result: Mito fusion yeast, Anesthetic bind)
CC(C)(C)OC(=O)N1CCC(c2nnc(SCc3cccc(Cl)c3)o2)CC1	aSyn rescue inconclusive (no result: Mito fusion yeast, CCT chaperon mod, pAkt inh)
CNC(=O)c1c(NC(=O)c2cccc(C)c2)sc2c1CCC2	TDP43 rescue 14µM
O=C1CCCc2c1sc1nc3n(c(=O)c21)CCCCC3	none
COC(=O)[C@@H]1OC(c2ccccc2)O[C@H]1C(=O)OC	none (no result: aSyn rescue, Mito fusion yeast, CCT chaperon mod, TDP43 rescue, pAkt inh)
